# Rows were chosen to be rich in hits. Some 19% of all compounds tested hit in one or more screens of this group.
# TGFb inhibitor = qHTS for Inhibitors of TGF-b; HepG2 CAGA-GFP TGF-b/SMAD3 reporter, GFP fluorescence, 18 h; TGF-beta stimulated, 500 pg/mL final; Potency, µM (highest dose often 46.1 µM), inactives show at the highest dose activity, negative = inhibition, usual class: inhibitors; 1.2% of 410,000 active; further: potency means the concentration at half of the fitted maximal effect; on the % scale 0 is the no-effect control and ±100 the full control effect; nearly all actives have a fitted effect of over 65% in size
#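 Inhibition was scored as loss of TGF-beta-induced (500 pg/mL final, 18 hours, 37 degrees C) GFP in HEPG2 cells carrying a CAGA-GFP reporter, in DMEM with 1% FBS. Well GFP was summed per cell; Activity was normalised to unstimulated and stimulated DMSO wells, then concentration-response fitting.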
# ASM inhibitor = Inhibitors of Secretory Acid Sphingomyelinase (S-ASM): qHTS; 0.006% of 340,000 active; placental ASM, HMU-PC fluorogenic substrate, 60 min; Potency, µM (titrated, usually from 57.5 µM), without a hit: at the highest dose activity change, negative = inhibition, actives largely listed as inhibitors; further: potency means the concentration at half of the fitted maximal effect
# Target sequence (P17405 47-631 limits assumed): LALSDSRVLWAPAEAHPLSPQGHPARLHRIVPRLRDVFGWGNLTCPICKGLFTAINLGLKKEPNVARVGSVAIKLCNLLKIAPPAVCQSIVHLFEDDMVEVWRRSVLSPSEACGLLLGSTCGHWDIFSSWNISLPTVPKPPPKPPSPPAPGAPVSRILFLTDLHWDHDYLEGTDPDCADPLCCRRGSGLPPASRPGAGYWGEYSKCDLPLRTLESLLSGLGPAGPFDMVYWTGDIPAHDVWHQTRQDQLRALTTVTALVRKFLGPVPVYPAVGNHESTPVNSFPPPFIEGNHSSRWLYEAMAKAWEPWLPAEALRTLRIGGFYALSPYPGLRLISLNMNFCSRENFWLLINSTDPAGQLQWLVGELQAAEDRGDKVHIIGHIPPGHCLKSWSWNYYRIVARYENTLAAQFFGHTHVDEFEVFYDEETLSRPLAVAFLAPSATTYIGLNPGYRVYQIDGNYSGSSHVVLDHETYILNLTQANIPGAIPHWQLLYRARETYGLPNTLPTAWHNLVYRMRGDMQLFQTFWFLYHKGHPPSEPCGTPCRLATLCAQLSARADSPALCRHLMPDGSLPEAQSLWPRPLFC
#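 Human placenta-derived ASM enzyme was preincubated with compound for 10 minutes at room temperature, then given fluorogenic substrate HMU-PC0 (9 uM final) for 60 minutes at 37 °C; a pH 10 stop preceded fluorescence reading at Ex 386/Em 447 nm.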
# HepG2 tox = qHTS for Inhibitors of TGF-b: Cytotox Counterscreen. HepG2 CAGA-GFP viability, ATP luminescence, 18 h. Potency, µM (titrated, usually from 46.1 µM), without a hit: at the highest dose activity change, negative = cytotoxicity, actives largely listed as cytotoxic. 0.76% of 410,000 active; further: potency means the concentration at half of the fitted maximal effect
#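 HepG2 CAGA-GFP cells (1000/well, DMEM with 1% FBS) received compound, then TGF-beta at 500 pg/mL final, and were incubated 18 hours at 37 degrees C. Viability was read by CellTiter-Glo luminescence. Media-only wells were set as complete cell-killing and DMSO as no toxicity.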
# IL1B secr inh = qHTS for Inhibitors of Inflammasome Signaling: IL-1-beta AlphaLISA Primary Screen | 4.7% of 360,000 active | activity change, % at 57.5 µM | THP-1 LPS/ATP IL-1B secretion, AlphaLISA, 16 h; stronger effect = lower value; in the data active means activity change below about -50%; inconclusive means mostly about -30% to -49%; further: on the % scale 0 is the no-effect control and ±100 the full control effect
#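 THP-1 cells pretreated 1 hr with compounds (up to 57.5 uM final), then stimulated with LPS (250 ng/mL final) plus ATP (1.25 mM final); secreted IL-1B measured by AlphaLISA after 16 hr, decreased signal indicating inhibition.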
# TDP1 cell CPT = qHTS for Inhibitors of human tyrosyl-DNA phosphodiesterase 1 (TDP1): qHTS in cells in presence of CPT; chicken DT40 Tdp1-/-;hTDP1 cells + 20 nM CPT, ATP luminescence, 48 h; Potency, µM (top dose mostly 46.2 µM), for the others: top-dose activity change, negative = growth inhibition, most hits filed as inhibitors; 12% of 420,000 active; further: potency means the concentration at half of the fitted maximal effect; on the % scale 0 is the no-effect control and ±100 the full control effect; nearly all actives have a fitted effect of over 55% in size
#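 Chicken DT40 Tdp1-/- cells complemented with human TDP1, 400 cells/well, exposed to compounds plus 20 nM camptothecin for at least 48 h at 37 C; viability read as ATP content by CellTiter-Glo luminescence.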
# DT40 TDP1 no CPT = qHTS for Inhibitors of human tyrosyl-DNA phosphodiesterase 1 (TDP1): qHTS in cells in absence of CPT; AID 686978, 2013; 15% of 420,000 active; Potency, µM (top dose mostly 46.2 µM), without a hit: top-dose activity change, negative = growth inhibition, most hits filed as inhibitors; DT40 Tdp1-/- hTDP1 cells, no CPT, ATP luminescence, 48 h; further: potency means the concentration at half of the fitted maximal effect; on the % scale 0 is the no-effect control and ±100 the full control effect; nearly all actives have a fitted effect of over 55% in size
#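 No-CPT arm: Tdp1-/-;hTDP1 DT40 cells (400/well) plus compounds, incubated ≥48 hr at 37 °C. Readout CellTiter-Glo luminescence.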
# * = called active by the depositor; ? = inconclusive; · = not tested or not shown; [ ] = dose if it differs, or a comment. Unless noted, the call rests on the fitted dose curve; in most records, active means well fitted curve in the direction sought with a large enough effect; inconclusive means small, poorly fitted or top-dose-only effect, or another doubt; inactive means no such curve, though single readings can be large; an effect the other way counts as inactive or inconclusive.
SMILES,TGFb inhibitor,ASM inhibitor,HepG2 tox,IL1B secr inh,TDP1 cell CPT,DT40 TDP1 no CPT
COc1ccc(Cl)cc1NC(=O)Cn1nc(C(F)(F)F)c2c1CCCC2,13µM*,·,-30%,·,?,?
O=C(c1cc2cc([N+](=O)[O-])ccc2oc1=O)n1cccn1,-6%,-4%,-21%,?,-6%,?
COc1cc2c(cc1OC)OC(C)(C)C=C2,·,·,·,·,6%[9.04 µM],-6%[9.04 µM]
CCN1c2ccccc2N(C)C1(C)c1ccccc1 (stereo unspecified),8.9µM*,-6%,-102%,5,3.7µM*,3.7µM*
Cc1sc2ncnc(N3CCC(C(=O)N(CC(C)C)c4nc5ccccc5s4)CC3)c2c1C,?,-2%,-13%,12,21µM*,15µM*
CN1CCN(C(=S)NC(=O)c2cccc(S(=O)(=O)N(C)C)c2)CC1,5%,-1%,12%,-2,-2%,-14%
O=C(Cc1ccccc1)Nc1nnc(-c2cccc([N+](=O)[O-])c2)s1,-5%,5%,-1%,-7,-15%,5%
NC(N)=Nc1nc(-c2ccccc2)c2ccccc2n1,?,10%,-40%,·,26µM*,15µM*
CCCCOC(=O)c1ccc(NC(=O)Cc2coc3c(C)c(C)ccc23)cc1,?,·,-58%,·,?,?
CC(=O)N1CCc2c(sc3c2c(=O)n(-c2ccccc2)c(=O)n3CC(=O)c2ccccc2)C1,?,·,-14%,·,25%,-29%
CC(C)(C)OC(=O)N1CCC(c2c(C(=O)N3CCN(c4ncccn4)CC3)cnn2-c2ccc(F)cc2F)CC1,-16%,·,-14%,·,?,?
Cc1ccc(C(=O)NCCSc2c(C)[nH]c3ccccc23)cc1[N+](=O)[O-],?,-13%,-23%,-23,10µM*,21µM*
COc1ccc(S(=O)(=O)N2CCN(Cc3ccc(Cl)cc3)CC2)cc1,-26%,-2%,-27%,-65*,?,?
O=C(Cc1ccc(S(=O)(=O)N2CCOCC2)s1)N1CCN(c2cccc(C(F)(F)F)c2)CC1,?,-6%,-7%,8,7.3µM*,3.7µM*
CC(=O)c1c(C)[nH]c2ccc(OCC(O)CNCCc3ccccc3)cc12 (stereo unspecified),-3%,·,-7%,·,?,16µM*
CCOc1ccc(N2C(=O)CC(N3CCN(c4ccc(C(=O)c5ccncc5)cc4)CC3)C2=O)cc1 (stereo unspecified),-6%,7%,-3%,-3,?,21µM*
CCN(CC(=O)Nc1ccc2c(c1)OCCO2)CC(=O)Nc1ccc(C)c(S(=O)(=O)N(C)C)c1,-5%,-1%,9%,-1,-6%,?
C[C@@]12C(=O)N(c3cccc(F)c3)C(=O)N1[C@@H]1c3ccccc3OC[C@@H]1[C@H]2c1ccccc1,-12%,-7%,-16%,-8,?,15µM*
COc1ccccc1C(=O)NCCC(=O)N1CCN(c2cccc(C(F)(F)F)c2)CC1,-19%,-1%,-13%,1,16µM*,?
CC(=O)Nc1ccc(NC(=O)CN2CCN(c3ccccn3)CC2)cc1,3%,2%,3%,19,4%,1%
CCN(CC(=O)NC(C)C)Cc1nc2c(Br)cc(Br)cc2c(=O)[nH]1,?,-3%,-35%,30,-24%,?
Cc1cc(C)cc(NC(=O)CN2CCc3ccccc3C2)c1,-1%,1%,-13%,-21,-31%,-25%
CC(=O)C1=CCC(c2ccccc2F)N(S(=O)(=O)c2ccc(C)cc2)C1 (stereo unspecified),-10%,·,4%,?,?,?
CCN(C(=O)CCC(=O)N(CC)c1ccccc1)c1ccccc1,10%,4%,5%,2,?,?
CCCN1C2CCCC1CC(NC(=O)Nc1cccc(C(C)=O)c1)C2 (stereo unspecified),0%,0%,-21%,21,-14%,2%
SMILES,TGFb inhibitor,ASM inhibitor,HepG2 tox,IL1B secr inh,TDP1 cell CPT,DT40 TDP1 no CPT
Oc1ccccc1/C=N/NC(=S)NC1CC2CC1C1C=CCC21 (stereo unspecified),?,340%,18µM*,?,3.7µM*,4.1µM*
COCCCNC(=S)Nc1cccc(SC)c1,-5%,-4%,-4%,25,2%,0%
NC(=O)c1nsc(C(=O)N(c2cccc(F)c2)C(C(=O)NCC2CCCO2)c2c[nH]c3ccccc23)c1N (stereo unspecified),-13%,94%,0%,-68*,4%,-11%
c1ccc(Oc2ccc(-c3ccnc4nc(N5CCOCC5)nn34)cc2)cc1,-20%,321%,-15%,-68*,15µM*,16µM*
CCCS(=O)(=O)c1c(S(=O)(=O)CCC)c2cc(C(C)(C)C)ccn2c1C(=O)c1ccccc1,-2%,·,-11%,·,18µM*,16µM*
COc1ccc2sc(-c3ccc(SC)cc3)c(-c3ccc(O)cc3)c2c1,?,-6%,13µM*,-7,?,?
CN(C)c1ccc(CN(CC2CCCO2)C(=O)c2cc3ccccc3o2)cc1 (stereo unspecified),-3%,·,-61%,-23,18µM*,?
COC(=O)/C(=C/c1cccnc1)NC(=O)c1ccccc1,?,2%,-11%,0,7%,-5%
O=C1CC(N2CCN(c3ccc(O)cc3)CC2)C(=O)N1Cc1cccs1 (stereo unspecified),3%,3%,-5%,13,-13%,?
COc1ccc(C(=O)OCC(=O)Nc2cc(S(=O)(=O)N3CCOCC3)ccc2N2CCCC2)cc1,12%,-1%,-1%,-64*,3%,-18%
O=C1/C(=C\c2cccs2)SC(=S)N1C1CCS(=O)(=O)C1 (stereo unspecified),3%,-3%,-8%,?,?,?
COc1cc(C(C#N)N2N=C(c3ccccc3)CC2c2ccccc2)ccc1O (stereo unspecified),30%,-25%,-5%,0,?,-14%
O=C(C[C@@H]1CC[C@H](NC(=O)Cc2ccccn2)[C@@H](CO)O1)NCCc1ccccc1,·,·,·,-2,1%,4%

# High-throughput results (PubChem BioAssay)
